From PubChem BioAssay (EPA / NIEHS)
Where “and” joins values, the source holds several entries; their conditions need not be identical. Equal entries are not always repeated. Results filed as inconclusive are left out. More than one record can exist for a structure, and the calls need not agree. Calls of active or inactive are those of the source. Rule for the calls, unless noted: active = hit-call score of the fitted dose curve at least 0.9, where 1 is the maximum; inactive = score below 0.9.

What was measured:
[1] = IUF_NPC1b_proliferation_BrdU_72hr: Leibniz Research Institute for Environmental Medicine (IUF) 72-hour Neural Progenitor Cell Bromodeoxyuridine (BrdU) Proliferation Assay (NPC1b) (AID 2284207)
Outline: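 Proliferation of primary human neural progenitor cells: 72 h compound treatment at 37C, 5% CO2, pH 7.2-7.6, in EGF/FGF-containing medium. Readout is BrdU uptake (last 16 h) by chemiluminescent ELISA, normalised to DMSO.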

[2] = IUF_NPC1a_proliferation_area_72hr: Leibniz Research Institute for Environmental Medicine (IUF) 72-hour Neural Progenitor Cell Proliferation Area Assay (NPC1a) (AID 2284208)
Outline: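 Single 0.25–0.35 mm human fetal neural progenitor spheres in proliferation medium with EGF and FGF, exposed 72 h from plating without renewal at 37C, pH 7.2-7.6. Sphere area growth measured by automated phase-contrast imaging, relative to DMSO.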

[3] = IUF_NPC1_viability_72hr: Viability Assessment at 72 hours in the Leibniz Research Institute for Environmental Medicine (IUF) Neural Progenitor Cell Proliferation Assay (NPC1) (AID 2284209)
Outline: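 hNPC spheres, 1/well, EGF+FGF medium, 37C/5% CO2; dosed day 0, 72 h, no re-dosing. Resazurin reduction (alamar blue) fluorescence; DMSO = negative control/baseline; growth-factor-free wells as positive control.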

[4] = CCTE_Mundy_HCI_Cortical_Synap_Neur_Matur_NeuriteSpotCountPerNeuriteLength: CCTE's Synaptogenesis and Neurite Maturation Assay in rat cortical cells for Neurite Spot Count per Neurite Length, Mundy Lab (AID 2284210)
Outline: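 Primary rat cortical neurons, compound exposure DIV 7–12, 288.33 h endpoint. Hoechst, anti-MAP2 and anti-synaptophysin labelling; neurite-associated puncta per neurite length scored by automated imaging relative to DMSO controls.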

[5] = CCTE_Mundy_HCI_Cortical_Synap_Neur_Matur_BPCount: CCTE's Synaptogenesis and Neurite Maturation Assay in rat cortical cells for Branch Point Count, Mundy Lab (AID 2284211)
Outline: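 Rat primary cortical cultures, AraC added DIV 5; chemicals dosed DIV 7 through DIV 12. Fixed cells stained for MAP2, synaptophysin and Hoechst; neurite branch points counted by automated high-content imaging, fitted relative to DMSO.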

[6] = CCTE_Mundy_HCI_Cortical_NOG_NeuriteCount: CCTE's Neurite Outgrowth Assay in rat cortical cells for Neurite Count, Mundy Lab (AID 2284212);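 note: cells fixed about two days after chemical exposure began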
Outline: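 Neurite number per cell from high-content imaging of betaIII-tubulin immunostaining, with Hoechst nuclear counterstain.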

[7] = CCTE_Mundy_HCI_Cortical_NOG_NeuriteLength: CCTE's Neurite Outgrowth Assay in rat cortical cells for Neurite Length, Mundy Lab (AID 2284213);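 for AC50: neurites imaged about 48 to 50 h after chemical exposure began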
Outline: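 Neurite length was read by high-content imaging of βIII-tubulin-labelled neurites in rat primary cortical cultures. Activity was fitted relative to DMSO.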

[8] = CCTE_Mundy_HCI_Cortical_Synap_Neur_Matur_NeuriteLength: CCTE's Synaptogenesis and Neurite Maturation Assay in rat cortical cells for Neurite Length, Mundy Lab (AID 2284214)
Outline: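 Rat cortical neurons, AraC at DIV 5; compound + media change DIV 7, end DIV 12 (288.33 h). Fix, MAP2/synaptophysin/Hoechst immunostain, automated HCI of neurite length vs DMSO.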

[9] = CCTE_Mundy_HCI_Cortical_Synap_Neur_Matur_NeuriteSpotCountPerNeuron: CCTE's Synaptogenesis and Neurite Maturation Assay in rat cortical cells for Neurite Spot Count per Neuron Count, Mundy Lab (AID 2284215)
Outline: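 Rat primary cortical cultures given AraC at DIV 5, dosed from DIV 7 to DIV 12 with media change. Fixed, stained for MAP2, synaptophysin and Hoechst; neurite-associated synaptophysin puncta per neuron quantified by high-content imaging versus DMSO.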

[10] = CCTE_Mundy_HCI_Cortical_Synap_Neur_Matur_SynapseCount: CCTE's Synaptogenesis and Neurite Maturation Assay in rat cortical cells for Synapse Count, Mundy Lab (AID 2284218)
Outline: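 Primary rat cortical culture; AraC DIV 5 to arrest glia; compound + media change DIV 7; terminated DIV 12. PFA/Hoechst fix, anti-MAP2 + anti-synaptophysin immunostain; HCI synapse count/neuron; DMSO = baseline.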

[11] = CCTE_Mundy_HCI_Cortical_Synap_Neur_Matur_NeuriteCount: CCTE's Synaptogenesis and Neurite Maturation Assay in rat cortical cells for Neurite Count, Mundy Lab (AID 2284222)
Outline: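 Primary rat cortical cells were plated, treated with AraC at DIV 5, then exposed to chemicals from DIV 7 through DIV 12. After fixation and immunostaining for MAP2 and synaptophysin, imaging quantified neurites, with DMSO as the negative control.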

[12] = CCTE_Mundy_HCI_Cortical_Synap_Neur_Matur_CellBodySpotCount: CCTE's Synaptogenesis and Neurite Maturation Assay in rat cortical cells for Cell Body Spot Count, Mundy Lab (AID 2284223)
Outline: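 Primary rat cortical cultures, AraC added at DIV 5; dosed DIV 7 through DIV 12 […]. Fixed, stained for MAP2 and synaptophysin with Hoechst; cell body-associated synaptophysin puncta per neuron counted by high-content imaging, loss vs DMSO.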

[13] = CCTE_Mundy_HCI_hNP1_Pro_ResponderAvgInten: CCTE's Proliferation Assay in human neuroprogenitor cells, Mundy Lab (AID 2284224; active = hit-call score of the fitted dose curve at least 0.9, where 1 is the maximum;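 note: human neural progenitor cells hNP1 derived from WA09 embryonic stem cells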)
Outline: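 Proliferation was scored as BrdU labelling intensity in human neural progenitors derived from WA09 embryonic cells, measured 26.25 hours after chemical dosing. Activity was fitted relative to DMSO.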

[14] = BSK_BT_PBMCCytotoxicity: PBMC Cytotoxicity Assessment in the BioMAP Diversity Plus: BT Assay (AID 2284225); details: primary human B cells with PBMC;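 note: PBMC viability measured by Alamar Blue dye reduction fluorescence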
Outline: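 PBMC (75,000/well) pretreated with compound 1 h, then activated with SEB and TSST-1 (20 ng/mL each final), incubated 90 h; Alamar Blue added 6 h, fluorescence read at 546/580 nm. Fitted relative to DMSO.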

[15] = read-out: Secreted IgG (sIgG), gene 3500; test: BSK_BT_sIgG: BioMAP Diversity Plus: BT Assay for Secreted IgG (sIgG) Biomarker Activity (AID 2284226); details: primary human B cells with PBMC
Outline: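 Read-out: ELISA for secreted IgG after 24 h of chemical exposure in a B cell plus PBMC co-culture. Values reflect upward-direction fitting against DMSO negative controls.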

[16] = BSK_BT_Bcell_Proliferation: Viability Assessment in the BioMAP Diversity Plus: BT Assay for B cell Proliferation (AID 2284227); details: primary human B cells with PBMC
Outline: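 Read-out is absorbance at 560 nm from sulforhodamine B staining of total protein, reflecting relative cell numbers in a human B cell and PBMC co-culture after 72 h of chemical exposure. Values were referenced to DMSO.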

[17] = read-out: Interleukin 6 (IL6), IL6 (gene 3569); test: BSK_BT_xIL6: BioMAP Diversity Plus: BT Assay for Interleukin 6 (IL6) Biomarker Activity (AID 2284228); details: primary human B cells with PBMC
Outline: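 Human B cell/PBMC co-culture; secreted IL-6 quantified by Luminex xMAP 24 h after chemical dosing, fitted relative to DMSO. Parallel PBMC viability by Alamar Blue after 1 h pretreatment, 20 ng/mL SEB and TSST-1, 90 h incubation.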

[18] = TAMU_PeakParms_SingleDonor1434_Chronotropy: Texas A&M University (TAMU) 1.5-hr Human Induced Pluripotent Stem Cell (iPSC)-derived Cardiomyocytes Calcium (Ca+2) Flux Assay for Cardiotoxicity: Chronotropy (changes in peak frequency) (AID 2284217); details: actives raise or lower the signal
Outline: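 iPSC-CMs, donor 1434; 4 conc (0.2–100 uM), 0.5% v/v DMSO, 90 min, 37C/5% CO2; Ca2+ flux fluorescence → peak.freq.avg; peak.freq.avg = 0 dropped; bidirectional fit vs DMSO; EC05 POD.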

Measured: AC50

O=C(O)C(F)(F)C(F)(F)C(F)(F)C(F)(F)C(F)(F)C(F)(F)C(F)(F)F
inactive: [2] | [3] | [4] | [5] | [6] | [7] | [8] | [9] | [10] | [11] | [12] | [13] | [14] | [15] | [16] | [17]
active: [1] 6.45 µM and 11.7 µM | [14] 30 µM | [16] 24 µM

O=S(=O)(O)C(F)(F)C(F)(F)C(F)(F)C(F)(F)C(F)(F)C(F)(F)C(F)(F)C(F)(F)F
inactive: [1] | [2] | [3] | [4] | [5] | [6] | [7] | [8] | [9] | [10] | [11] | [12] | [14] | [15] | [16] | [17]
active: [1] 12.6 µM | [14] 24 µM and 33.9 µM | [16] 19.5 µM

CC[C@H](C)[C@H]1O[C@]2(C=C[C@@H]1C)C[C@@H]1C[C@@H](C/C=C(\C)[C@@H](O[C@H]3C[C@H](OC)[C@@H](O[C@H]4C[C@H](OC)[C@@H](O)[C@H](C)O4)[C@H](C)O3)[C@@H](C)/C=C/C=C3\CO[C@@H]4[C@H](O)C(C)=C[C@@H](C(=O)O1)[C@]34O)O2 (tested in a mixture with another compound)
inactive: [3]
active: [1] 8.2 µM | [2] 5.05 µM | [4] 2.51 µM | [5] 0.896 µM | [6] 8.88 µM | [7] 8.48 µM | [8] 1.08 µM | [9] 1.19 µM | [10] 1.41 µM | [11] 1.59 µM | [12] 1.75 µM | [13] 1.45 µM

COP(=S)(OC)Oc1ccc([N+](=O)[O-])cc1
active: [6] 23.4 µM | [7] 23.7 µM | [8] 15 µM | [9] 15 µM
inactive: [1] | [2] | [3] | [4] | [5] | [10] | [11] | [12]

CCC(C)(C)C(=O)OC1=C(c2ccc(Cl)cc2Cl)C(=O)OC12CCCCC2
not listed: [14] | [15] | [16] | [17] | [18]
inactive: all other assays above

ClC1C(Cl)C(Cl)C(Cl)C(Cl)C1Cl (configuration not stated)
active: [18] 11.5 µM | [15] 30.5 µM and 21.1 µM | [16] 33.6 µM
inactive: [14] | [16] | [17]

CCOCN(C(=O)CCl)c1c(C)cccc1CC
active: [18] 4.73 µM

O=C(O)COc1ccc(Cl)cc1Cl
active: [1] 50.1 µM
not listed: [5] | [12] | [14] | [15] | [16] | [17] | [18]
inactive: all other assays above

CC(C)N(C(=O)COc1nnc(C(F)(F)F)s1)c1ccc(F)cc1
not listed: [14] | [15] | [16] | [17] | [18]
inactive: all other assays above
